Here are results for 38 molecules from PubChem BioAssay (Tox21).

Inconclusive results are not listed. Unmarked numbers belong to inactive results. The source made the active and inactive calls. Unless noted, calls come from the whole dose curve; as a rule, active = well fitted cell-killing curve with a large enough effect in the repeat runs; inconclusive = weak or mixed curves, or effect the other way; inactive = no such curve, though single readings can be large or run the other way.
% is set by controls: 0 for no effect and ±100 for the full control effect; potency is the fitted concentration of half-maximal effect.

Peroxisome proliferator-activated receptor gamma (Homo sapiens), sequence (P37231 whole entry, looked up): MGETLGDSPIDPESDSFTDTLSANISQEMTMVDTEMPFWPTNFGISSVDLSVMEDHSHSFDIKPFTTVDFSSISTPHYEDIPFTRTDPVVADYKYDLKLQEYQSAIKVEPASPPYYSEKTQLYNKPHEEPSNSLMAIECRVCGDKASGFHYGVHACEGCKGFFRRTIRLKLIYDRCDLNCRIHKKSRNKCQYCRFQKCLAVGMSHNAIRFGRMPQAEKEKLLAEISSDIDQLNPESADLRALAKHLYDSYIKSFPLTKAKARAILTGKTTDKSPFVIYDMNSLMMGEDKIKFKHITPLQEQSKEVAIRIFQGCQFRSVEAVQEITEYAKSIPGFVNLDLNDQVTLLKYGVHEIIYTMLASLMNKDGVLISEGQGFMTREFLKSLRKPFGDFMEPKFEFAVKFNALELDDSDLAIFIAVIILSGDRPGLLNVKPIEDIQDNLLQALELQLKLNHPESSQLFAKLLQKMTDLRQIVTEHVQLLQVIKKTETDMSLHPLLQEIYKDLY

In the first assay the target is Peroxisome proliferator-activated receptor gamma (Homo sapiens) (UniProt P37231). Put plainly: qHTS assay to identify small molecule agonists of the peroxisome proliferator-activated receptor gamma (PPARg) signaling pathway (AID 743094; active = well fitted activation curve with a large enough effect in the signal ratio in the repeat runs, not every such curve was filed as active; the % refers to the signal ratio). Conditions: HEK293H PPARg-UAS-bla, beta-lactamase FRET ratio, 17 h; series mostly up to 57 µM; activation: at the top concentration. In a few lines:
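Agonism was assessed in a beta-lactamase reporter system, HEK293H cells with a stably integrated UAS-bla construct under PPARg control; the 17 h treatment at 37C preceded a 1 h room-temperature FRET substrate read.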
As for `C[C@]12CC[C@H]3[C@@H](CCC4=CC(=O)CC[C@@]43C)[C@@H]1CC[C@@H]2O`, the “activation” value was 0.374%.
For `Clc1ccc(C(c2ccc(Cl)cc2)C(Cl)(Cl)Cl)cc1`, the “activation” value was 1.29%.
On the same count and under the same terms, then `NNC(=O)c1ccccc1`, with -4.82% [at 78.9 µM]; and `Clc1ccc(CSC(Cn2ccnc2)c2ccc(Cl)cc2Cl)cc1` (stereo unspecified), with 3.08% [at 26.2 µM].
On the same count and under the same terms, then `ClC(Cl)=C(Cl)Cl`, with -0.43%.
Same read-out and setting: the result for `CC(=O)O[C@H]1CC[C@@]2(C)C(=CC[C@@H]3[C@@H]2CC[C@]2(C)C(=O)CC[C@@H]32)C1` reads -0.576% [at 26.2 µM]; that for `ClC1=C(Cl)C2(Cl)C3C(Cl)C=CC3C1(Cl)C2(Cl)Cl` (stereo unspecified), 4.42%; that for `C[C@]12CC[C@@H]3c4ccc(OC(=O)N(CCCl)CCCl)cc4CC[C@H]3[C@@H]1CC[C@@H]2O`, -12.3%.
With `CC(C)CC(C)N` (stereo unspecified), the “activation” value is 4.55%.
Same read-out and setting: the result for `N#CCCSCCC#N` reads -2.68%; that for `C[C@H]1CC[C@@H]2[C@@H](C)[C@H]3[C@H](C[C@H]4[C@@H]5CC=C6CC(O[C@@H]7O[C@H](CO)[C@H](O)[C@H](O[C@@H]8O[C@H](CO)[C@@H](O)[C@H](O)[C@H]8O)[C@H]7O[C@H]7O[C@@H](C)[C@H](O)[C@@H](O)[C@H]7O)CC[C@]6(C)[C@H]5CC[C@]34C)N2C1` (stereo partly specified), 6.31%.
Same read-out and setting: the result for `Clc1ccc(C(Cl)(Cl)Cl)c(Cl)c1` reads -4.68% [at 78.9 µM].
For `CCOC(=O)CC(=O)CCl`, the Potency is 21.9 µM (active).
In the case of `CN(C)CCc1c[nH]c2ccc(O)cc12`, the “activation” value is -1.82%.
`CC(C)OC(=O)C(O)(c1ccc(Cl)cc1)c1ccc(Cl)cc1`: the “activation” value was -9.27%.

Another assay shares this target. Put plainly: qHTS assay to identify small molecule antagonists of the peroxisome proliferator-activated receptor gamma (PPARg) signaling pathway (AID 743191; calls by dose curve; note: nearly all actives have a fitted effect of over 30% in size). Conditions: HEK293H PPARg-UAS-bla, beta-lactamase ratio, antagonist, 17 h; series mostly up to 62.6 µM; ratio activity, negative = inhibition: at the top concentration. The essentials: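 GeneBLAzer PPARg UAS-bla HEK293H cells carrying a UAS-driven beta-lactamase reporter were plated at 3000 cells/well, preincubated 5 h at 37C, then given compound for 17 h at 37C; LiveBLAzer B/G FRET substrate was read after 1 h at room temperature.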
`c1ccc2c(c1)[nH]c1cnccc12`: the “ratio activity, negative = inhibition” value was 7.82%.
On the same count and under the same terms, the result for `CC(C)(C)c1cc([N+](=O)[O-])cc(C(C)(C)C)c1O` reads -14.7%.
Consider `O=c1[nH]c2ccccc2n1C1CCN(CCCC(c2ccc(F)cc2)c2ccc(F)cc2)CC1`, for which the Potency is 34.7 µM (active).
Take `CC(C)(C)OO`: the “ratio activity, negative = inhibition” value was 5.98%.
On the same count and under the same terms, the result for `N#CNC#N` reads -1.05% [at 81.1 µM].
With `CC(C)OC(=S)S`, the “ratio activity, negative = inhibition” value is -2.64%.
As to `CCN`, the “ratio activity, negative = inhibition” value was -0.377% [at 81.1 µM].
Regarding `Fc1cccc(Cl)c1CCl`, the “ratio activity, negative = inhibition” value is -0.331%.
Same read-out and setting: then `CC(C)CCCCCOC(=O)c1ccccc1C(=O)OCCCCCC(C)C`, with 4.62%.
Still for that read-out and setting: the result for `CC(=O)Nc1ccc2c(c1)Cc1ccccc1-2` reads 0.686% [at 81.1 µM]; that for `CC(C)OS(C)(=O)=O`, 1.3% [at 81.1 µM].
Still for that read-out and setting: then `COc1cccc(C(=O)CCN[C@@H](C)[C@H](O)c2ccccc2)c1`, with -29.3%.
Turning to `Clc1ccc(C(c2ccc(Cl)cc2)C(Cl)(Cl)Cl)cc1`, the “ratio activity, negative = inhibition” value is 11.6%.
On the same count and under the same terms, the result for `NNC(=O)c1ccccc1` reads -2.94% [at 81.1 µM].
Same read-out and setting: then `N#CCCSCCC#N`, with -8.14%; and `Clc1ccc(C(Cl)(Cl)Cl)c(Cl)c1`, with -2.07% [at 81.1 µM].
Still for that read-out and setting: then `CN(C)CCc1c[nH]c2ccc(O)cc12`, with 14.7% [at 81.1 µM].

Test system in the next assay: not listed separately
The experiment in a line: qHTS assay to identify small molecule antagonists of the peroxisome proliferator-activated receptor gamma (PPARg) signaling pathway - cell viability counter screen (AID 743194). Note: nearly all actives have a fitted effect of over 55% in size. Conditions: PPARg-bla HEK293H viability, CellTiter-Glo luminescence, 17 h; Potency: co-treated with 50 nM rosiglitazone unless noted; series mostly up to 62.6 µM; activity change, negative = cytotoxicity: at the top concentration. In a few lines:
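PPARg-UAS-bla HEK293H cells were plated, rested 5 h at 37 C, then treated with compounds plus rosiglitazone (50 nM final) for 17 h at 37 C; viability was then read by CellTiter-Glo luminescence after 30 min at room temperature.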
As to `c1ccc2c(c1)[nH]c1cnccc12`, the “activity change, negative = cytotoxicity” value is -3.6%.
As to `O=c1[nH]c2ccccc2n1C1CCN(CCCC(c2ccc(F)cc2)c2ccc(F)cc2)CC1`, the Potency is 24.5 µM [setting not given] (active).
As for `CC(C)(C)OO`, the “activity change, negative = cytotoxicity” value was 8.35%.
As for `BrCBr`, the “activity change, negative = cytotoxicity” value is 7.44% [at 81.1 µM, co-treated with 50 nM rosiglitazone].
On the same count and under the same terms, then `COc1ccc(/C(=C/C(=O)N2CCOCC2)c2ccc(Cl)cc2)cc1OC`, with 25.5%; and `BrC(Br)Br`, with 14.4%; and `N#CNC#N`, with -5.62% [at 81.1 µM, co-treated with 50 nM rosiglitazone].
Consider `COc1cc(N)c(Cl)cc1C(=O)NC1CN2CCC1CC2` (stereo unspecified), for which the “activity change, negative = cytotoxicity” value is 9.61%.
The same measure, in the same setting: the result for `ClC(Cl)=C(c1ccc(Cl)cc1)c1ccc(Cl)cc1` reads -18.3%.
Still for that read-out and setting: the result for `CC(C)OC(=S)S` reads 9.6%.
Regarding `CCN`, the “activity change, negative = cytotoxicity” value was 9.67% [at 81.1 µM, co-treated with 50 nM rosiglitazone].
Same read-out and setting: then `CCCCCCCCCCCCCN1CC(C)OC(C)C1` (stereo unspecified), with -20.4%.
As for `CC(C)CCCCCOC(=O)c1ccccc1C(=O)OCCCCCC(C)C`, the “activity change, negative = cytotoxicity” value was 2.13%.
As for `O=[N+]([O-])c1ccc(Oc2ccc(C(F)(F)F)cc2[N+](=O)[O-])cc1`, the “activity change, negative = cytotoxicity” value is -8.54%.
As to `CC(C)OS(C)(=O)=O`, the “activity change, negative = cytotoxicity” value is 3.03% [at 81.1 µM, co-treated with 50 nM rosiglitazone].
As for `FC(F)(F)c1cccc(C2=CCN(CCc3ccc4ccccc4c3)CC2)c1`, the “activity change, negative = cytotoxicity” value was -0.771%.
For `COc1cccc(C(=O)CCN[C@@H](C)[C@H](O)c2ccccc2)c1`, the “activity change, negative = cytotoxicity” value is -4.12%.
For the molecule `CCCCN(CCCC)C(=S)[S-].CCCCN(CCCC)C(=S)[S-].[Zn+2]`, the Potency was 5.49 µM (active).
Regarding `C[C@]12CC[C@H]3[C@@H](CCC4=CC(=O)CC[C@@]43C)[C@@H]1CC[C@@H]2O`, the “activity change, negative = cytotoxicity” value was 0.124% [at 62.6 µM].
On the same count and under the same terms, the result for `NNC(=O)c1ccccc1` reads -8.25% [at 81.1 µM, co-treated with 50 nM rosiglitazone].
On to `Clc1ccc(CSC(Cn2ccnc2)c2ccc(Cl)cc2Cl)cc1` (stereo unspecified), for which the Potency is 29.8 µM (active).
Consider `CC(=O)O[C@H]1CC[C@@]2(C)C(=CC[C@@H]3[C@@H]2CC[C@]2(C)C(=O)CC[C@@H]32)C1`, for which the “activity change, negative = cytotoxicity” value was -14.5% [at 62.6 µM].
Still for that read-out and setting: the result for `C[C@]12CC[C@@H]3c4ccc(OC(=O)N(CCCl)CCCl)cc4CC[C@H]3[C@@H]1CC[C@@H]2O` reads -11.2%.
Still for that read-out and setting: the result for `N#CCCSCCC#N` reads 14.2%.
As for `C[C@H]1CC[C@@H]2[C@@H](C)[C@H]3[C@H](C[C@H]4[C@@H]5CC=C6CC(O[C@@H]7O[C@H](CO)[C@H](O)[C@H](O[C@@H]8O[C@H](CO)[C@@H](O)[C@H](O)[C@H]8O)[C@H]7O[C@H]7O[C@@H](C)[C@H](O)[C@@H](O)[C@H]7O)CC[C@]6(C)[C@H]5CC[C@]34C)N2C1` (stereo partly specified), the Potency is 8.99 µM (active).
Turning to `Clc1ccc(C(Cl)(Cl)Cl)c(Cl)c1`, the “activity change, negative = cytotoxicity” value was 0.208% [at 81.1 µM, co-treated with 50 nM rosiglitazone].
Still for that read-out and setting: the result for `CN(C)CCc1c[nH]c2ccc(O)cc12` reads 17.8% [at 81.1 µM].

Test system in the next assay: not listed separately
The experiment in a line: qHTS assay for small molecule agonists of the antioxidant response element (ARE) signaling pathway (AID 743202; active = well fitted activation curve with a large enough effect in the signal ratio in the repeat runs, not every such curve was filed as active; the % refers to the signal ratio). The note with it: HepG2 ARE-bla reporter, beta-lactamase FRET, 16 h; series mostly up to 73.3 µM; activation: at the top concentration. In a few lines: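 Steps: seed ARE-bla HepG2 cells (2,000/well); incubate 5 h at 37 C; add compounds by pin tool; incubate 16 h at 37 C; add FRET substrate; read fluorescence after 2 h at RT.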
A general note: In qHTS, concentration-response curves come from the screen itself.
Take `CC(C)(C)c1cc([N+](=O)[O-])cc(C(C)(C)C)c1O`: the “activation” value is -13.4%.
In the case of `BrCBr`, the “activation” value is -8.13% [at 94.8 µM].
`BrC(Br)Br`: the “activation” value is -1.59%.
In the case of `N#CNC#N`, the “activation” value is -12.3% [at 94.8 µM].
In the case of `COc1cc(N)c(Cl)cc1C(=O)NC1CN2CCC1CC2` (stereo unspecified), the “activation” value is 5.55%.
The same measure, in the same setting: then `CCN`, with 5.32% [at 94.8 µM].
Still for that read-out and setting: the result for `CC(C)CCCCCOC(=O)c1ccccc1C(=O)OCCCCCC(C)C` reads 0.308%.
In the case of `CC(=O)Nc1ccc2c(c1)Cc1ccccc1-2`, the Potency was 27.7 µM (active).
Take `CC(C)OS(C)(=O)=O`: the “activation” value is 0.0357% [at 94.8 µM].
The same measure, in the same setting: then `CCOC(=O)OC1=C(c2cc(C)ccc2C)C(=O)NC12CCC(OC)CC2` (stereo unspecified), with -0.182%; and `O=C1NCN(c2ccccc2)C12CCN(CC1COc3ccccc3O1)CC2` (stereo unspecified), with 5.14%; and `NNC(=O)c1ccccc1`, with 2.02% [at 94.8 µM].
Turning to `ClC(Cl)=C(Cl)Cl`, the “activation” value is 2.08%.
With `CC(=O)O[C@H]1CC[C@@]2(C)C(=CC[C@@H]3[C@@H]2CC[C@]2(C)C(=O)CC[C@@H]32)C1`, the Potency is 48.6 µM (active).
In the case of `CC(C)CC(C)N` (stereo unspecified), the “activation” value is -1.98%.
Same read-out and setting: the result for `N#CCCSCCC#N` reads 3.54%.
For `CC(C)OC(=O)C(O)(c1ccc(Cl)cc1)c1ccc(Cl)cc1`, the “activation” value is 17.2%.
